# Reference: the supplement of paper PMC11732987, “Enantioselective OTUD7B fragment discovery through chemoproteomics screening and high-throughput optimisation” (Communications Chemistry, 2025)
# Values without a mark were called inactive.
# How the values were obtained:
# Test in all cases: log2 ratio of Biotin-Ahx-Ub-VS probe labelling (fragment/DMSO); higher = less target engagement (more negative = stronger competition), active = hit call of the paper (q ≤ 0.05, log2 ratio ≤ -1)
# Details in all cases: compound concentration: 200 uM; treatment time: 3 h
# USP19 = target: T1, USP19 (UniProt O94966)
# T1 sequence (whole entry): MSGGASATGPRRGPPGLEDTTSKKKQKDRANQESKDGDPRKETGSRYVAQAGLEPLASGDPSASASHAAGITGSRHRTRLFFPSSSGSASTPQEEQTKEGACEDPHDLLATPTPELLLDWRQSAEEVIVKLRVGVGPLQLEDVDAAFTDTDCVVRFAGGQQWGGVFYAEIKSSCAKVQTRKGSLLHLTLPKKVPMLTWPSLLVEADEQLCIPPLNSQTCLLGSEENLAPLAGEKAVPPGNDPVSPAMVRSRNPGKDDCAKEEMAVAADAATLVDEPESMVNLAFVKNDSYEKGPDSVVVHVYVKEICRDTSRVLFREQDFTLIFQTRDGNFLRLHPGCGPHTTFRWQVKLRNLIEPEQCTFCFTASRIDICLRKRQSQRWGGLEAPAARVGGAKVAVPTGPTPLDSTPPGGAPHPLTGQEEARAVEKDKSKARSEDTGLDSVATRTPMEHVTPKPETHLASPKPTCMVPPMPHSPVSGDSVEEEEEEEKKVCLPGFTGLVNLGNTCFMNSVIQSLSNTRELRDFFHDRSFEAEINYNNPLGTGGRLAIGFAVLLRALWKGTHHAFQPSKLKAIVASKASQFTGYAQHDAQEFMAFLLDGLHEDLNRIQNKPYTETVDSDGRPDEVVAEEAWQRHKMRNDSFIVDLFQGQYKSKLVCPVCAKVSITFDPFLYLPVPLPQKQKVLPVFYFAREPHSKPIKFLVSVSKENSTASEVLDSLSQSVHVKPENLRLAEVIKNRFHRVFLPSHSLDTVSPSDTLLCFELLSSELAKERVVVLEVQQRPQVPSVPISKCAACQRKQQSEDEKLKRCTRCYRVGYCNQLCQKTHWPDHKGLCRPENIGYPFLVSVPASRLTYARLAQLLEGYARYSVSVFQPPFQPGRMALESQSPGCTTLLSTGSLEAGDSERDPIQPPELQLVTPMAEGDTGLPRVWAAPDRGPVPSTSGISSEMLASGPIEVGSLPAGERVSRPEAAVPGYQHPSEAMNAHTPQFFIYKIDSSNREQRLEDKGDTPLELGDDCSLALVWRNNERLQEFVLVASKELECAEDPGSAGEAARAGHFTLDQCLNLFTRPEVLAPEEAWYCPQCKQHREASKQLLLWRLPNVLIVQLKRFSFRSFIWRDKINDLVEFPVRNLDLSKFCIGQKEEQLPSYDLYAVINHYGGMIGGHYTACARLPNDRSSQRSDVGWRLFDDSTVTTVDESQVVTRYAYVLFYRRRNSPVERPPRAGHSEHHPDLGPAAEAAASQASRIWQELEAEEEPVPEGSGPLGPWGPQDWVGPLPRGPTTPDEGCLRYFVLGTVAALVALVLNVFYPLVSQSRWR
# How it was run: (§1)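 The table lists average log2 ratios of fragment over vehicle, from an unpaired t-test on global-median-normalised Spectronaut label-free quantities. Proteins with ≥2 unique peptides were used. Samples were HEK293T lysate (495 µg) treated in triplicate with fragment at 200 µM or vehicle for 3 h, then with Biotin-Ahx-Ub-VS (0.5 µM final) for 1 h, with labelled DUBs NeutrAvidin-enriched and run by diaPASEF LC-MS/MS.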
# USP22 = target: T2, USP22 (UniProt Q9UPT9)
# T2 sequence (whole entry): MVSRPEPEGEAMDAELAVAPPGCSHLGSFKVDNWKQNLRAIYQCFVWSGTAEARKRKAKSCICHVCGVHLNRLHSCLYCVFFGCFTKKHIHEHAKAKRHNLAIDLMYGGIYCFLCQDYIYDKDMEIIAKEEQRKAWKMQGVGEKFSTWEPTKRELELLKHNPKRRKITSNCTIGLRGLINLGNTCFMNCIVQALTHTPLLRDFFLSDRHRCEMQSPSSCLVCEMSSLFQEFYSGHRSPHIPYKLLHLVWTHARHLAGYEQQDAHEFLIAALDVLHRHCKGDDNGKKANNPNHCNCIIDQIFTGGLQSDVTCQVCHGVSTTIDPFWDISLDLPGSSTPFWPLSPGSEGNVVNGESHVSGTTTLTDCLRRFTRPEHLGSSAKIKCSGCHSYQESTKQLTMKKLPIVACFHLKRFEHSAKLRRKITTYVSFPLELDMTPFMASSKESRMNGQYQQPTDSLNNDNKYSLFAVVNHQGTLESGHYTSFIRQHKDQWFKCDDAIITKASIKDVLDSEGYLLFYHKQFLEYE
# How it was run: as §1
# USP24 = USP24 (UniProt Q9UPU5)
# How it was run: as §1
# USP25 = target: T3, USP25 (UniProt Q9UHP3)
# T3 sequence (whole entry): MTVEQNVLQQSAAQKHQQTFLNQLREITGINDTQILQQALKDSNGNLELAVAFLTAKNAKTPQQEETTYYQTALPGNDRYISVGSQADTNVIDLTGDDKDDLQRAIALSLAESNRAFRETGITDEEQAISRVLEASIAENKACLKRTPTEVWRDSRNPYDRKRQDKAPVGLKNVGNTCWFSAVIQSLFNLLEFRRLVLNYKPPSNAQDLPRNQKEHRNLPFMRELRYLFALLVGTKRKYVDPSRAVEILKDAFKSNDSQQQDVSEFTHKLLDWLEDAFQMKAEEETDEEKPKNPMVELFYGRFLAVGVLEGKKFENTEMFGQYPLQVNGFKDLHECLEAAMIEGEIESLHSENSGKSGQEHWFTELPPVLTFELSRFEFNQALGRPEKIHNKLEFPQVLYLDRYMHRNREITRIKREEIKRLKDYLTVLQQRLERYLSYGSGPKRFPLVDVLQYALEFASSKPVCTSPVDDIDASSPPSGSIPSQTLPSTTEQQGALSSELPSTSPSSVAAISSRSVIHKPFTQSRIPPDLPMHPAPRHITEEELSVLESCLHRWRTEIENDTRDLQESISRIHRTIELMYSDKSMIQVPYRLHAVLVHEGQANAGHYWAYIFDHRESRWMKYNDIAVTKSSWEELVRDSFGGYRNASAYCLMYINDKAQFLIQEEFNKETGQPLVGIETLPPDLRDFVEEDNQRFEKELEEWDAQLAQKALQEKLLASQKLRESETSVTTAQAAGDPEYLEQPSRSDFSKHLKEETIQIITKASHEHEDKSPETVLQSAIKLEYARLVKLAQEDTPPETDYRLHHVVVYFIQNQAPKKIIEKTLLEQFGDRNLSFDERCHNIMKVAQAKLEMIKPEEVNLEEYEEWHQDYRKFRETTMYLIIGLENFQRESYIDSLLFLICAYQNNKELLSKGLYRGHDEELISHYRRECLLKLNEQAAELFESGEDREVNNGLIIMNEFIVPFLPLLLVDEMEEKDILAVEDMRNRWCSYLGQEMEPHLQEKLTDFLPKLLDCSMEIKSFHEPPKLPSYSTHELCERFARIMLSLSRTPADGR
# How it was run: as §1
# USP28 = target: T4, USP28 (UniProt Q96RU2)
# T4 sequence (whole entry): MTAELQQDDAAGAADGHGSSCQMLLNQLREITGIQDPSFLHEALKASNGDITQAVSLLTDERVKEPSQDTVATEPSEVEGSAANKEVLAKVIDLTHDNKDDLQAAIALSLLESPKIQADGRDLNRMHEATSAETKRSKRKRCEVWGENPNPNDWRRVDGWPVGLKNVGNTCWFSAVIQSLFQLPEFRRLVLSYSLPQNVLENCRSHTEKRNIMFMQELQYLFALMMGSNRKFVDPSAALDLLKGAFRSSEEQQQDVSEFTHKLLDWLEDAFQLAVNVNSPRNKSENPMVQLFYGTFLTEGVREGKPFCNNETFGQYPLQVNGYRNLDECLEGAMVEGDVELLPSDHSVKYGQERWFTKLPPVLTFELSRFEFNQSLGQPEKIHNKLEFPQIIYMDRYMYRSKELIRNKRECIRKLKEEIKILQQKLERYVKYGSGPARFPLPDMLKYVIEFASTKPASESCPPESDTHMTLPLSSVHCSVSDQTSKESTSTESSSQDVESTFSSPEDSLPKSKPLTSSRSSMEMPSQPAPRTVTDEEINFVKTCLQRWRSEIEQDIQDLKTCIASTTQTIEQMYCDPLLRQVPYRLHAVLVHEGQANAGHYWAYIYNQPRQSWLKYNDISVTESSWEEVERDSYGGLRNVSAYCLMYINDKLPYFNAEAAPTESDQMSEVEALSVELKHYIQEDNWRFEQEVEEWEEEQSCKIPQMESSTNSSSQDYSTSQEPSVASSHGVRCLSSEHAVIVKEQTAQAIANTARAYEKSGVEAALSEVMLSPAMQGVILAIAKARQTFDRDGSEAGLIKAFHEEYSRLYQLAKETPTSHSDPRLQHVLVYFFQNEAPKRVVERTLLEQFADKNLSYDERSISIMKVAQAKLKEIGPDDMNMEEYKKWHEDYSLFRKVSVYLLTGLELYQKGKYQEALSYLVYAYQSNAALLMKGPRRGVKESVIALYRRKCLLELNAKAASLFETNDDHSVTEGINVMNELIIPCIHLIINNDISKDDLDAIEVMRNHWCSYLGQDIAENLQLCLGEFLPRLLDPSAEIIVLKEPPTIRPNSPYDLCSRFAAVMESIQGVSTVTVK
# How it was run: as §1
# Chain of USP24 (Q9UPU5 whole entry): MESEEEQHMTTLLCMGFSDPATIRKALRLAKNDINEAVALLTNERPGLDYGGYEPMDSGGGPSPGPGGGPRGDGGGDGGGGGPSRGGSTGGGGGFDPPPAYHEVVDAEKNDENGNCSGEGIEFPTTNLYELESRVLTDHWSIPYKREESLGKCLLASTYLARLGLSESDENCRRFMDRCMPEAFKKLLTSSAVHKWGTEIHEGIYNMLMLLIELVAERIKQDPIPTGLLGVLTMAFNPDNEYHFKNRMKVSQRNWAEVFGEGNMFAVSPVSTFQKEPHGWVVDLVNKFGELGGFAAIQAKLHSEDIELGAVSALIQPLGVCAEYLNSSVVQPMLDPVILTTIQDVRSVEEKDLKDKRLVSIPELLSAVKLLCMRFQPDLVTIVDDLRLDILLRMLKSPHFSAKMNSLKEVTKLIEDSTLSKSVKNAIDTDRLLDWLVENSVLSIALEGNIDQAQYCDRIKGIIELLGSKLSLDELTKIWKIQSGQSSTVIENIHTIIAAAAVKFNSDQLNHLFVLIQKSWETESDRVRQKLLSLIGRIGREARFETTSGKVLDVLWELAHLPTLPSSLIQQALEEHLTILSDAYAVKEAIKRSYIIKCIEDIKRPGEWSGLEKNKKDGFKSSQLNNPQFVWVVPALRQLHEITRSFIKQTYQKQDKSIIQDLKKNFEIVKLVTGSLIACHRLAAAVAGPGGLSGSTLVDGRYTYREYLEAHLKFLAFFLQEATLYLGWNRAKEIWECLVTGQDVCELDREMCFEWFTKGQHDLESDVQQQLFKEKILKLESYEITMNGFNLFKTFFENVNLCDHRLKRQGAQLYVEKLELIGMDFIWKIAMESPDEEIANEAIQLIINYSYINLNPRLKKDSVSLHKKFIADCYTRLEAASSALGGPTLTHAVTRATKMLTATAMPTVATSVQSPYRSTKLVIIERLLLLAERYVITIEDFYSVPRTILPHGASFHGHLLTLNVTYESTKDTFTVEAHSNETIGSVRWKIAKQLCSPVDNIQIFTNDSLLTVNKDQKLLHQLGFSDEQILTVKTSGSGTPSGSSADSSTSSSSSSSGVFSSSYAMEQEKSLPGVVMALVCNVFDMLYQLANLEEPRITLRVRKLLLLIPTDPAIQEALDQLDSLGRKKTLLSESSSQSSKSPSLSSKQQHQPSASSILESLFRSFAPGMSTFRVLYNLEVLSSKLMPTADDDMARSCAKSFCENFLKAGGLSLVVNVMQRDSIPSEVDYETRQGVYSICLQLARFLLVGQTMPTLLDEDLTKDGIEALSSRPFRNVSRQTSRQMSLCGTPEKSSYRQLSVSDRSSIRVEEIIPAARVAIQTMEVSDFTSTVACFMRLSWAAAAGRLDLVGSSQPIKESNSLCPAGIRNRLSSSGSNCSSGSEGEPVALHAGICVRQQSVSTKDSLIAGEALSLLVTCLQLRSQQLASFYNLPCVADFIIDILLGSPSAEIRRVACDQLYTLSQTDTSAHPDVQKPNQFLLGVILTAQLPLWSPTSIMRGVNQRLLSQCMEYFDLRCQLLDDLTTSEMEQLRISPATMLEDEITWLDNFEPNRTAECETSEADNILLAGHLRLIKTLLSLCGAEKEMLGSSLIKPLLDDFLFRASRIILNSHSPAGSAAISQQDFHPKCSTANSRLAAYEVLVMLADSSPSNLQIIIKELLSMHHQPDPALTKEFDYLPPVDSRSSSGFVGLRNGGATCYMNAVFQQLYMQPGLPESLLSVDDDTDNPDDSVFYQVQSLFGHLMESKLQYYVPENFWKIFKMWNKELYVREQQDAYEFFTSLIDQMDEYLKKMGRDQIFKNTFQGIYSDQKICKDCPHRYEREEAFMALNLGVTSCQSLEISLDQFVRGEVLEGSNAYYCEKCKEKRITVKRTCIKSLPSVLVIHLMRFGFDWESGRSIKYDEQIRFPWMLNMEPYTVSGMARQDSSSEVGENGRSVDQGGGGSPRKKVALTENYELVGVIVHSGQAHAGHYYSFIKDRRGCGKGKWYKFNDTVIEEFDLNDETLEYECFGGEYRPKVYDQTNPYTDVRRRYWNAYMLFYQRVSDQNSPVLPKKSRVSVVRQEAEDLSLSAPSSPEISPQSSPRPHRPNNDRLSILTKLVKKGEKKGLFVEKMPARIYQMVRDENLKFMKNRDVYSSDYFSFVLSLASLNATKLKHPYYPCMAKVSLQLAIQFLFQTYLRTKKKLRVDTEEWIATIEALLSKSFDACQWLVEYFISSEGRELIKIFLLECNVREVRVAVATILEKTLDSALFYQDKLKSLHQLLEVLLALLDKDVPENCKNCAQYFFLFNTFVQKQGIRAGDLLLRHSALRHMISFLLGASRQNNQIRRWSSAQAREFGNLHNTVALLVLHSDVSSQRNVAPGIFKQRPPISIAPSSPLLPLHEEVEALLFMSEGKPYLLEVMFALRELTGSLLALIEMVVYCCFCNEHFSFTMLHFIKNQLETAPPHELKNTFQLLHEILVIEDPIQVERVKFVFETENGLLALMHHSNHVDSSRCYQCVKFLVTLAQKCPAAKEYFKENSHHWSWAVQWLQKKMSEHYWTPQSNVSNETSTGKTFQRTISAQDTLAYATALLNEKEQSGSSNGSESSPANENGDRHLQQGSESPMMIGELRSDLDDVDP
smiles,measurement,setting,value
CN(C(=O)CCl)c1nc2ccccc2s1,log2 ratio of Biotin-Ahx-Ub-VS probe labelling,USP19,-0.126
same,log2 ratio of Biotin-Ahx-Ub-VS probe labelling,USP22,-0.0338
same,log2 ratio of Biotin-Ahx-Ub-VS probe labelling,USP24,-1.2 (active)
same,log2 ratio of Biotin-Ahx-Ub-VS probe labelling,USP25,-0.235
same,log2 ratio of Biotin-Ahx-Ub-VS probe labelling,USP28,-0.444
